Measured values as given in PubChem BioAssay (NCATS).
Records with an inconclusive call do not appear. Active and inactive are the calls of the source. Calls come from the whole dose curve; as a rule, active = well fitted curve in the direction sought with a large enough effect; inconclusive = small, poorly fitted or top-dose-only effect, or another doubt; inactive = no such curve, though single readings can be large; an effect the other way counts as inactive or inconclusive.

What was measured:
[1] = qHTS assay for measurement of the activity of small molecule inhibitors on Zika virus induced Caspase-3 activity in human iPSC derived neural progenitor cells (hNPCs) (AID 1224857); note: nearly all actives have a fitted effect of over 65% in size
Summary of the method: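 After overnight (16–20 h) culture at 350 cells/well, hNPCs get compound, then ZIKV 2 FFU/cell one hour later. Six hours on, Caspase-Glo 3/7 is added and luminescence measured.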

[2] = qHTS assay for measurement of the activity of small molecule inhibitors on Zika virus induced Caspase-3 activity in human astrocytoma cells (AID 1224859)
Summary of the method: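 Inhibition of Zika-induced caspase-3/7 activity: SNB-19 cells, 1 h compound pretreatment, ZIKV 2 FFU/cell for 6 h at 37 C, Caspase-Glo luminescence read-out.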

[3] = NS1 protein of Zika virus - qHTS assay to identify small molecule inhibitors in human HEK 293 cells (AID 1347053); note: series mostly up to about 46 µM; nearly all actives have a fitted effect of over 55% in size
Summary of the method: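 HEK 293 cells pretreated with compound for 1 h, then infected with ZIKV MR766 (MOI 0.5) for 24 h at 37 C. NS1 detected by TR-FRET with two anti-NS1 antibodies; normalized to uninfected (0%) and infected (100%) wells.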

[4] = qHTS of pediatric cancer cell lines to identify multiple opportunities for drug repurposing: Primary screen for TC32 cells (AID 1347089); note: nearly all actives have a fitted effect of over 60% in size
Summary of the method: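 Luminescent ATP read-out (CellTiter-Glo) of metabolically active TC32 cells after 48 h exposure. Concentration-response curves came from 11-point (MIPE, 0.78 nM–46 µM) or 8-point (NPC, 0.59 nM–46 µM) primary titrations; follow-up used 11 points.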

[5] = qHTS of pediatric cancer cell lines to identify multiple opportunities for drug repurposing: Primary screen for SJ-GBM2 cells (AID 1347091); note: potency is the fitted concentration of half-maximal effect
Summary of the method: (§1)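 Eight- or eleven-point concentration series, 48 h treatment at 37 degrees C in growth media; readout CellTiter-Glo luminescence. Potency and efficacy were taken from the concentration-response curves.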

[6] = qHTS of pediatric cancer cell lines to identify multiple opportunities for drug repurposing: Primary screen for SK-N-MC cells (AID 1347093); note: potency is the fitted concentration of half-maximal effect
Summary of the method: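 Metabolically active cells were quantified by ATP-dependent luminescence (CellTiter-Glo, 15 min at room temperature) following 48 h treatment. Cells had been plated at 500-1,000 per well and settled for 5 h beforehand.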

[7] = qHTS of pediatric cancer cell lines to identify multiple opportunities for drug repurposing: Primary screen for BT-37 cells (AID 1347094); note: series mostly up to about 57 µM
Summary of the method: (§2)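 Plated cells (500-1,000 per well, growth media) were allowed to settle for 5 hours, treated with compound dilutions for 48 hours, then lysed with CellTiter-Glo for 15 min at room temperature before luminescence reading.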

[8] = qHTS of pediatric cancer cell lines to identify multiple opportunities for drug repurposing: Primary screen for NB-EBc1 cells (AID 1347095); note: potency is the fitted concentration of half-maximal effect
Summary of the method: as §2

[9] = qHTS of pediatric cancer cell lines to identify multiple opportunities for drug repurposing: Primary screen for U-2 OS cells (AID 1347096); note: nearly all actives have a fitted effect of over 50% in size
Summary of the method: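 Cells (500-1,000/well) in growth media were settled 5 h at 37 degrees C, then given compounds for 48 h. Viability was read as CellTiter-Glo luminescence. Primary runs used MIPE at 11 points (0.78 nM-46 µM) and NPC at 8 points (0.59 nM-46 µM); follow-ups used 11 points.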

[10] = qHTS of pediatric cancer cell lines to identify multiple opportunities for drug repurposing: Primary screen for DAOY cells (AID 1347090); note: series mostly up to about 46 µM; nearly all actives have a fitted effect of over 55% in size
Summary of the method: as §1

[11] = qHTS of pediatric cancer cell lines to identify multiple opportunities for drug repurposing: Primary screen for A673 cells (AID 1347092); note: nearly all actives have a fitted effect of over 45% in size
Summary of the method: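 Cell viability of A673 measured by CellTiter-Glo ATP luminescence after 48 hours compound exposure. Dilution series spanned 0.78 nM to 46 µM (MIPE, 11-point) or 0.59 nM to 46 µM (NPC, 8-point); bortezomib 2.3 uM positive control.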

Measured: Potency

Cc1ccc(C(=O)Oc2ccc(C(O)CNC(C)(C)C)cc2OC(=O)c2ccc(C)cc2)cc1 (configuration not stated)
active: [6] 0.001 µM
not listed: [10] | [11]
inactive: all other assays above

COC(=O)/C=C\C(=O)OC
not listed: [5] | [11]
inactive: all other assays above

Cc1oc(-c2ccccc2)nc1CCC(=O)c1ccc(CC2SC(=O)NC2=O)cc1 (configuration not stated)
not listed: [6] | [10]
inactive: all other assays above

O=C1NC(c2ccccc2)(c2ccccc2)C(=O)N1COP(=O)(O)O
not listed: [10]
inactive: all other assays above

CC(C)(c1ccc(O)cc1)c1ccc(O)cc1
not listed: [5] | [6]
inactive: all other assays above

C[C@@H](O[C@H]1OCCN(Cc2n[nH]c(=O)[nH]2)[C@H]1c1ccc(F)cc1)c1cc(C(F)(F)F)cc(C(F)(F)F)c1
inactive: [1] | [2] | [3] | [4]
active: [5] 21.1 µM | [8] 18.8 µM

CC(=O)O[C@@H]1CC2C3CCc4cc(OC(=O)c5ccccc5)ccc4C3CCC2(C)[C@H]1OC(C)=O (some centres not stated)
not listed: [10]
inactive: all other assays above

CCC[C@H](N[C@@H](C)C(=O)N1[C@H](C(=O)O)C[C@@H]2CCCC[C@@H]21)C(=O)OCC
not listed: [5] | [6] | [7] | [11]
inactive: all other assays above

N#CSCC(=O)O
not listed: [5] | [8]
inactive: all other assays above

CCCC(=O)O[C@]1(C(=O)CC)CC[C@H]2[C@@H]3CCC4=CC(=O)CC[C@]4(C)[C@H]3[C@@H](O)C[C@@]21C
active: [6] 33.5 µM
not listed: [10] | [11]
inactive: all other assays above

CC(C)=CCC/C(C)=C/CC/C(C)=C/C(=O)OCC(=O)[C@@]1(O)CC[C@H]2[C@@H]3CCC4=CC(=O)C=C[C@]4(C)[C@H]3[C@@H](O)C[C@@]21C
active: [5] 13.3 µM
not listed: [8] | [10]
inactive: all other assays above

C=CCNc1nc(NCC=C)nc(N2CCN(C(c3ccc(F)cc3)c3ccc(F)cc3)CC2)n1
inactive: [1] | [2] | [3] | [4] | [5] | [8]
